Shown are actives, neighbours in structure and some others; about 5.6% of the full set was active somewhere.
PfM18AAP inh-1: PfM18AAP enzyme inhibition | inhibition, % at 7.35 µM | recombinant PfM18AAP, H-Glu-NHMec fluorogenic cleavage | hit rate 1.2% among 290,000;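 active means inhibition above the campaign mean inhibition over all tested compounds plus 3 SD, cut at about 28% in these data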
PHOSPHO1 inh: inhibitors of human PHOSPHO1 phosphatase | recombinant PHOSPHO1, absorbance phosphatase assay | inhibition, % at 13.3 µM | hit rate 1.1% among 290,000 | AID 1565; in the data active means inhibition above about 60%
Target sequence (Q8TCT1 whole entry, looked up): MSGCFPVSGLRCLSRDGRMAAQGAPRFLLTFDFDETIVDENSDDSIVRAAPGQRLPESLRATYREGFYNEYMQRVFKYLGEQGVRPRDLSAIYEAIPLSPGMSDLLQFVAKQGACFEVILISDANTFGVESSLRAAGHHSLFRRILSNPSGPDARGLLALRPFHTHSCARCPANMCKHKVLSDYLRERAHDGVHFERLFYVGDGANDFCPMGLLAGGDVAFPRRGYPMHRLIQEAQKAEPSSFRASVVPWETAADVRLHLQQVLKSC
PfG6PD inh: PfG6PD (Plasmodium falciparum) enzyme inhibition; PfGluPho enzyme, NADPH resazurin-diaphorase fluorescence; inhibition, % at 20 µM; hit rate 0.78% among 350,000;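 active means inhibition reaching at least a set limit at 20 µM in the primary screen, cut at about 59% in these data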
ALR inh: blocks human ALR sulfhydryl oxidase activity; P55789; purified ALR, DTT oxidation, H2O2 HRP-luminol luminescence; inhibition, % (no concentration beside the values); hit rate 3.8% among 290,000; AID 485317;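 active means mean replicate inhibition above about 79%, with every replicate also reaching it, limit read from the data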
Target sequence (P55789 whole entry, looked up): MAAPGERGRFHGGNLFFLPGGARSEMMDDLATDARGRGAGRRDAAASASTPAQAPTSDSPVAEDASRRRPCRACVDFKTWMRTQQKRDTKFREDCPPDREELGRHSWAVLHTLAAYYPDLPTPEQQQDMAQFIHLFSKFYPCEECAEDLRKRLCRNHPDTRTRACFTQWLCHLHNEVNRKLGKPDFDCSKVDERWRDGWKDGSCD
Cardio protect: modulators protecting cardiomyocytes from myocardial damage. hit rate 0.63% among 360,000. H9c2 cardiomyocytes, H2O2 injury protection, ATPLite, 2 h. protection from H2O2 cell death, % at 20 µM. AID 588492;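 active means compounds giving at least 50% protection of heart cells from peroxide-induced death in the single-dose screen, raw or plate-pattern-corrected value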
PfM18AAP inh-2: PfM18AAP inhibition, confirmation. hit rate 28% among 2,400. shares compounds with PfM18AAP inh-1. inhibition, % at 7.35 µM. recombinant PfM18AAP, H-Glu-NHMec fluorogenic cleavage;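 active means mean inhibition over replicate wells above the hit cutoff set for the earlier primary screen, cut at about 29% in these data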
CTSL1 counter: counter-screen for PFM18AAP inhibitors: confirmation of human cathepsin L inhibitors; shares compounds with PfM18AAP inh-1; purified cathepsin L1, Z-Leu-Arg-MCA fluorescence; inhibition, % at 5.96 µM; 2,400 tested, under 10 active;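 active means average inhibition across replicates above the hit cutoff set in the earlier primary screen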
PfGluPho conf: confirmation of Plasmodium falciparum G6PD inhibitors | hit rate 34% among 2,400 | inhibition, % at 20 µM | recombinant PfGluPho, NADPH-diaphorase-resazurin fluorescence | shares compounds with PfG6PD inh;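 active means inhibition of at least 50% at 20 µM in any single replicate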
Diaphorase 10uM: counter-screen for P. falciparum G6PD inhibitors: diaphorase inhibitors, oxidizers. diaphorase-coupled resazurin reduction, fluorescence, NADPH 10 uM. hit rate 39% among 820. shares compounds with PfG6PD inh. AID 504862. inhibition, % at 20 µM;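 active means average inhibition reaching 50% or more with the compound at 20 µM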;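 further: resorufin red fluorescence formed as diaphorase reduces resazurin using NADPH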
Diaphorase 30uM: diaphorase inhibition or oxidation at 30 uM NADPH. Diaphorase/resazurin coupled assay, resorufin fluorescence. inhibition, % at 20 µM. shares compounds with PfG6PD inh. hit rate 29% among 820;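 active means inhibition averaging 50% or more, tested at 20 µM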
A number is an active result; n = inactive; u = inconclusive; x = no result given.

SMILES | PfM18AAP inh-1 | PHOSPHO1 inh | PfG6PD inh | ALR inh | Cardio protect | PfGluPho conf | others
CC(C)(CN1CCCN(CC(C)(C)C(=O)O)C1=O)C(=O)O | x | x | n | x | n | x
Cn1sc2ccccc2c1=O | x | x | 91 | x | n | 52 | Diaphorase 10uM=n;Diaphorase 30uM=n
O=C(Cn1nc(-c2cccc(Cl)c2)ccc1=O)NCC1COCCO1 (stereo not given) | x | x | n | x | n | x
CCOC(=O)C1=C(CC)OC(N)=C(C#N)C1c1ccc(OC)c(OC)c1OC (stereo not given) | n | n | n | n | n | x
COc1ccc(-c2[nH]nc3nc(N4CCN(C(=O)c5ccoc5)CC4)cc(C(F)(F)F)c23)cc1 | x | x | n | x | n | x
N#Cc1ccc(C(=O)OCC(=O)Nc2ccc(N3CCOCC3)cc2)cc1 | n | n | n | n | n | x
Cc1noc(C)c1-c1ccc(C(=O)Nc2ccc(C(C)C)cc2)c2occc12 | x | x | x | x | n | x
COc1cc(OC)cc(C(=O)Nc2ccc(S(=O)(=O)Nc3ncccn3)cc2)c1 | n | n | n | n | n | x
O=C(CN1CCCc2ccccc21)Nc1cccc(S(=O)(=O)N2CCOCC2)c1 | x | x | n | x | n | x
CC(C)(C)c1ccc(N=C2SCC(=O)N2Cc2cccs2)cc1 | n | n | 64 | x | n | n
CCOc1ccccc1N1CCN(S(=O)(=O)c2cc(C)ccc2OC)CC1 | n | n | n | x | n | x
COCC(=O)N(Cc1cc2cc(C)ccc2[nH]c1=O)c1ccc(C)c(C)c1 | n | n | n | n | n | x
Cc1c(Cl)cccc1NC(=O)C1Cc2ccccc2CN1C(=O)c1ccccc1 (stereo not given) | n | n | 81 | x | n | n
CC(=O)N(Cc1ccc(F)cc1)C1=C(NCc2ccccc2)C(=O)c2ccccc2C1=O | n | n | 70.8 | x | n | n
CC(C)CCN(CC(=O)NCc1ccc(F)cc1)S(=O)(=O)c1ccccc1F | n | n | n | n | n | x
Cc1ccc(Cc2c(-c3ccc(Cl)cc3)nc3ccc(Br)cn23)cc1 | x | x | 67 | x | n | n
Cc1nnc(NC(=O)CCn2cnc3ccccc3c2=O)s1 | n | n | n | x | n | x
CC(=O)Nc1nn(C)c2nc3cc(C)ccc3cc12 | n | n | n | n | n | x
CCCCn1c(N)c(N(CC)C(=O)c2ccc([N+](=O)[O-])c(C)c2)c(=O)[nH]c1=O | n | n | n | n | n | x
Clc1ccc2nc(-c3ccc(Br)s3)cn2c1 | n | n | 80.4 | n | n | 50.8 | Diaphorase 10uM=n;Diaphorase 30uM=n
Cc1cccc(NC(=O)CSc2nnc(-c3ccco3)c(-c3ccco3)n2)c1C | n | n | 61 | x | n | n
Cn1cnnc1SCC(=O)Nc1cc(S(=O)(=O)N2CCCCC2)ccc1Cl | n | n | n | n | n | x
Cn1c(CSc2nc3ccccc3n2C)nc2ccccc21 | n | n | 78 | n | n | n
CCCc1nc2c(=O)n(C)c(=O)nc-2n(C)n1 | n | n | 109 | x | n | 103 | Diaphorase 10uM=98;Diaphorase 30uM=100
O=C(Cn1cc(S(=O)(=O)Cc2ccc([N+](=O)[O-])cc2)c2ccccc21)N1CCOCC1 | n | n | n | n | n | x
SMILES | PfM18AAP inh-1 | PHOSPHO1 inh | PfG6PD inh | ALR inh | Cardio protect | PfGluPho conf | others
CNc1nc(-c2ccccc2)[n+](-c2ccc(C)cc2)s1 | n | 90 | 108 | n | n | 107 | Diaphorase 10uM=n;Diaphorase 30uM=n
COc1ccc(NC(=S)NC(=O)c2cncc(Br)c2)c(OC)c1 | n | n | n | n | n | x
COc1ccc(C(=O)CSc2nc(C)cc(=O)[nH]2)cc1 | n | n | n | u | n | x
NC(=O)c1ccc(N2CCN(c3ccc(O)cc3)CC2)c([N+](=O)[O-])c1 | 50 | n | 66 | 99 | n | n | PfM18AAP inh-2=n;CTSL1 counter=n
CCOC(=O)/C(O)=C(\C#N)c1nc2ccccc2[nH]1 | n | n | n | n | n | x
CCc1[nH]c(=S)c(C#N)c2c1CCCC2 | n | n | 66 | n | n | n
Cc1c(C2Nc3ccccc3NC3=C2C(=O)CC(C)(C)C3)cnn1C (stereo not given) | n | n | n | n | n | x
Cn1nc(-c2ccccn2)nc2c(=O)n(C)c(=O)nc1-2 | n | n | 113 | n | n | 89 | Diaphorase 10uM=98;Diaphorase 30uM=103
Cc1nnc(N/N=C/c2cc(C)n(-c3ccc(F)cc3)c2C)n1N | 53 | n | 78 | n | n | n | PfM18AAP inh-2=n;CTSL1 counter=n
